# Measured values published in PubChem BioAssay (NCATS).
# Inconclusive results are not listed. Where a call stands in place of a potency, no number is given. Active and inactive are the calls of the source. The call rests on the fitted dose curve; in most records, active means well fitted curve in the direction sought with a large enough effect; inconclusive means small, poorly fitted or top-dose-only effect, or another doubt; inactive means no such curve, though single readings can be large; an effect the other way counts as inactive or inconclusive.
# Experiments:
# [1] = qHTS of Nrf2 Activators: LOPAC Validation (AID 624149)
# How it was run: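 Following overnight seeding in 5% FBS OPTI-MEM, AREc32_Fluc cells receive compounds for a 24 hr incubation at 37 deg C with 5% CO2. Steady-Glo is added, and after 30 min at RT luminescence is recorded.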
# [2] = HTS Assay for Allosteric Antagonists of the Human D2 Dopamine Receptor: Hit Validation in HTRF (AID 624455);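 further: stable D1 dopamine receptor cell line scored for blocking the D1 response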
# How it was run: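 Validation of hits used D1 receptor stably expressed in cells with HTRF detection of response inhibition; origin screen measured calcium flux following EC80 dopamine in a force-coupled, inducible Hek293 Trex D2 cell line.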
# [3] = Cytotoxicity counterscreen for NFkB agonists and antagonists (AID 624476);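 further: potency means the concentration at half of the fitted maximal effect; cells exposed to compound for 48 hours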
# [4] = qHTS Assay for Identification of Small Molecule Agonists for NFkB Signaling Pathway. (AID 624478);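 further: compounds tested together with TNF alpha at its EC50 of 10 pM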
# How it was run: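 Assay medium contained 0.5% FBS and 10 mM HEPES pH 7.3. Compounds were added together with TNF alpha (10 pM final), incubated 5 h at 37 C, and the beta-lactamase signal was measured fluorometrically.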
# [5] = Cell Proliferation Assay against the TMD8 Cell Line (AID 651645); settings: TMD8 DLBCL cell line proliferation/viability; at 46.1 µM (top of the series);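 further: cells exposed to compound for 48 h before reading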
# How it was run: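 TMD8 cells, 500/well in RPMI with 5% FBS, dosed immediately and grown 48 h at 37 C, 5% CO2. CellTiter-Glo luminescence normalised to DMSO 100% and 9.2 uM bortezomib (final) 0%.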
# [6] = Cell Proliferation Assay against the HBL1 Cell Line (AID 651646); settings: HBL1 DLBCL cells; at 46.1 µM (top of the series);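 further: cells exposed to compound for 48 h before reading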
# How it was run: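 CellTiter-Glo luminescence after 48 h compound exposure at 37C gives percent activity, with DMSO as 100% and 9.2 uM bortezomib final as 0%. Cells: 500 log-phase HBL1 per well, RPMI plus 5% FBS.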
# [7] = Cell Proliferation Assay against the TMD8 Cell Line (Caspase readout at 8 hrs) (AID 651713)
# How it was run: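 Luminescent caspase 3/7 assay; TMD8 cells, 8 h treatment at 37C, 5% CO2. Normalisation: DMSO 0%, 9.2 uM bortezomib 100%.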
smiles,measurement,setting,value
CCCCC#Cc1nc(NC)c2ncn([C@@H]3O[C@H](CO)[C@@H](O)[C@H]3O)c2n1,outcome,[1],inactive
same,Potency,[2],inactive
O=c1[nH]c2cc(Cl)c(Cl)cc2[nH]c1=O,outcome,[1],inactive
same,Potency,[2],inactive
CNC(=O)[C@H]1O[C@@H](n2cnc3c(NCc4cccc(I)c4)ncnc32)[C@H](O)[C@@H]1O,outcome,[1],inactive
same,Potency,[2],inactive
COc1cc(SC)ccc1C(=O)N1CCC(Cc2ccccc2)CC1,outcome,[1],inactive
same,Potency,[2],inactive
Oc1ccccc1O,Potency,[2],inactive
C=C[C@@H]1CN2CC[C@@H]1C[C@H]2[C@H](O)c1ccnc2ccc(OC)cc12,outcome,[1],inactive
same,Potency,[2],inactive
C=CCc1cccc(/C=N/NC(=O)CN2CCN(Cc3ccccc3)CC2)c1O,Potency,[3],16.6 µM (active)
same,outcome,[4],inactive
same,viability (% of control),[5],11.3%
same,"viability, percent of control",[6],26%
same,outcome,[7],inactive
CCCCCCCC/C=C\CCCCCCCC(=O)NCCO,outcome,[1],inactive
same,Potency,[2],inactive
CCCCCCCCCCCCCCCC(=O)NCC(COP(=O)([O-])OCC[N+](C)(C)C)OCC (stereo not drawn),outcome,[1],inactive
same,Potency,[2],inactive
OCC1O[C@H](O)C(Cl)C(O)C1O (stereo partly drawn),outcome,[1],inactive
same,Potency,[2],inactive
S=C(S)OC1CC2CC1C1CCCC21 (stereo not drawn),outcome,[1],inactive
same,Potency,[2],inactive
CN=c1nc(-c2ccccc2)n(-c2ccccc2)s1,outcome,[1],inactive
same,Potency,[2],inactive
Cn1c(=O)c2[nH]c(-c3ccccc3)nc2n(C)c1=O,outcome,[1],inactive
same,Potency,[2],inactive
